The structures appear in SMILES notation. Hit rate of the full screen: of about 320,000 compounds, about 2,100 (0.66%) were called active. Roughly 53% stayed inconclusive and do not appear here. This is one part of a sample in which actives are shown more often than they occur. Calls come from the whole dose curve; as a rule, active = well fitted inhibition curve with a large enough effect in the signal ratio, with a control signal flat (not every such curve was filed as active); inconclusive = small, poorly fitted or top-dose-only effect, or effect the other way, or a change in a side signal; inactive = flat fitted curve, though single readings scatter; the % refers to the signal ratio.
Potency is the fitted concentration of half-maximal effect.

This assay can be described thus: qHTS Assay for Lipid Storage Modulators in Drosophila S3 Cells.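 For cell number change: cells counted by Cell Tracker Red CMTPX staining in the red channel.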 For lipid storage change, negative = inhibition: % is set by controls: 0 for no effect and ±100 for the full control effect. As to conditions: BODIPY lipid droplet fluorescence, 18-24 h, cells fed with added oleic acid; cell number change: measured here: cell count max response; series mostly up to 46.1 µM. The gist of the method:
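Drosophila S3 cells got compounds at several concentrations plus oleic acid (400 uM solution). Laser-scanning cytometry with 488 nm excitation read lipid droplets at 500-530 nm and cells at 575-640 nm. Percent activity was relative to 20 uM Triacsin C.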
In general terms: Quantitative high-throughput screening tests each substance at several concentrations.
As for `COCCN(C(=O)CNC(=O)c1cccs1)C(C(=O)NC1CCCCC1)c1ccco1` (stereo unspecified), the Potency result is “inactive” and the cell number change was -12.2%.

For the compound `CC(=O)c1ccc(OCCCC(=O)Nc2cccc(S(=O)(=O)N(C)C)c2)cc1`, the Potency result was “inactive” and the cell number change was 1.3%.

`O=C(CNc1ccc(Br)cc1)c1ccccc1`: the Potency result was “inactive” and the cell number change was found to be -10.1%.

For `CC(NC(=O)CN(c1ccc(Br)cc1)S(C)(=O)=O)c1ccccc1` (stereo unspecified), the Potency entry was “inactive” and the cell number change came to 6.99%.

For the compound `Cc1ccccc1OCCC(=O)OCC(=O)Nc1ccc(C(N)=O)cc1`, the Potency result was “inactive” and the cell number change was 0.749%.

Take `Cc1nnc(SCc2ccc(F)cc2Cl)s1`: the Potency result was “inactive” and the cell number change is -1.12%.

For `CCOC(=O)C(C)(C)N(Cc1cccc(C)c1)S(=O)(=O)c1ccc(Cl)c([N+](=O)[O-])c1`, the Potency was 16.4 µM (active) and the cell number change is -21.7%.

Take `O=C(O)CCC(=O)OCC1CCCCC1`: the Potency result is “inactive” and the cell number change is 6.49%.

Consider `Cc1ccccc1C(=O)NC1CCN(C(=O)Nc2ccc(F)cc2)CC1`, for which the Potency result is “inactive” and the cell number change is 8.56%.

Take `CN1CCN(CC(=O)c2cc(C(C)(C)C)c(O)c(C(C)(C)C)c2)CC1`: the Potency entry was “inactive” and the cell number change was 15.8%.

For `COc1ccc2[nH]c3c(=O)n(CCCC(=O)NC4CCC(C)CC4)c(=S)[nH]c3c2c1` (stereo unspecified), the Potency is 2.31 µM (active) and the cell number change was found to be 6.49%.

Consider `O=C1CCCc2ccccc2N1Cc1ccc(Cl)cc1`, for which the Potency result was “inactive” and the cell number change amounted to -1.32%.

For `O=C(CCN1C(=O)/C(=C\c2cccs2)SC1=S)Nc1nccs1`, the Potency result is “inactive” and the cell number change is -0.135%.

Turning to `Cc1cc(NC(=O)CSc2nc(=O)n3cc(Cl)ccc3n2)no1`, the cell number change came to 13.5% and the lipid storage change, negative = inhibition was 0.863% [at 0.0737 µM] (inactive).

For `Cc1cc(C)c(S(=O)(=O)Nc2nnc(C)s2)c(C)c1`, the Potency result is “inactive” and the cell number change is -0.995%.

Consider `CS(=O)(=O)c1ccc2nc(NC(=O)c3cccc(Cl)c3)sc2c1`, for which the Potency entry is “inactive” and the cell number change was 5.93%.

Turning to `COc1ccc(N2CCN(C(=O)CCNS(=O)(=O)c3cc(Br)cnc3N)CC2)cc1`, the Potency entry was “inactive”.

Regarding `CCN(CC)CCn1c(=N)n(CCOc2ccccc2)c2ccccc21`, the Potency entry was “inactive” and the cell number change is -6.28%.

For `CCc1cccc(NS(=O)(=O)c2ccc(-n3cccn3)cc2)c1`, the Potency entry was “inactive” and the cell number change was 18.7%.

For `O=C1Nc2ccc(Br)cc2C1(O)c1ccccc1` (stereo unspecified), the Potency result is “inactive” and the cell number change was 20.9%.

For the compound `CCN(CC)C(=O)c1[nH]cnc1C(=O)N[C@@H](CC(C)C)C(=O)OCc1ccccc1`, the Potency entry is “inactive” and the cell number change came to -10.8%.

On to `Cc1cccc(Cn2c(N(C)CCO)nc3c2c(=O)[nH]c(=O)n3C)c1`, for which the Potency entry is “inactive” and the cell number change was 28.6%.

For the compound `CC(C)(CNC(=O)c1cc([N+](=O)[O-])ccc1N1CCC(Cc2ccccc2)CC1)N1CCOCC1`, the Potency is 20.6 µM (active) and the cell number change was 7.52%.

In the case of `CSC1=NCCN1C(=O)C12CC3CC(CC(C3)C1)C2`, the Potency is 1.3 µM (active) and the cell number change was -43.3%.

As to `Cc1cc(C)n(-c2nnc(C)n2/N=C/c2ccccc2F)n1`, the Potency result is “inactive” and the cell number change was 19.1%.

Consider `Nc1nc(-c2ccccc2)cn1/N=C/c1ccccc1`, for which the Potency result is “inactive” and the cell number change is 9.59%.

For the compound `Cc1ccc(S(=O)(=O)Nc2ccc(-n3cnnn3)cc2)cc1`, the Potency entry was “inactive” and the cell number change was 12.5%.

Turning to `COc1ccc(CCNC(=O)COc2ccc(S(=O)(=O)NC(C)C)cc2Cl)cc1OC`, the Potency result was “inactive”.

`CCc1cccc2cc3c(N)c(C(=O)Nc4ccc(S(=O)(=O)N5CCCC5)cc4)sc3nc12`: the Potency is 5.8 µM (active) and the cell number change is 0.905%.

Turning to `Cc1cccc(NC(=O)C2CC(=O)n3cnnc3S2)c1` (stereo unspecified), the Potency is 13 µM (active) and the cell number change is -1.17%.

`Cc1ccc(/C=C/S(=O)(=O)NCCC(=O)NCc2ccc(F)cc2)cc1`: the Potency was 13 µM (active) and the cell number change came out at -6.87%.

On to `O=C(Cn1cc(S(=O)(=O)Cc2ccccc2F)c2ccccc21)N1CCOCC1`, for which the Potency entry was “inactive” and the cell number change is 9.64%.

With `CCc1cccc(NC(=O)C2CCCN(S(=O)(=O)c3ccc4[nH]c(=O)ccc4c3)C2)c1` (stereo unspecified), the Potency entry is “inactive” and the cell number change is 16%.

Take `O=C(CSc1ncn[nH]1)Nc1cc(S(=O)(=O)N2CCCC2)ccc1Cl`: the Potency entry was “inactive”.

Consider `COc1ccccc1CNC(=O)N1CCN(S(=O)(=O)c2ccc(Cl)cc2)CC1`, for which the Potency is 0.13 µM (active) and the cell number change was 1.35%.

As to `Cc1ccc(NC(=O)C2(c3ccccc3)CCOCC2)cc1`, the Potency entry was “inactive” and the cell number change was 16.3%.

Consider `CCOc1ccc(-n2c(=O)cc(N3CCN(c4ccc(F)cc4)CC3)[nH]c2=O)cc1`, for which the Potency entry was “inactive” and the cell number change is 10.6%.

As to `CCCCNC(=O)COC(=O)c1c2c(nc3ccccc13)CCC2`, the Potency is 7.31 µM (active) and the cell number change was determined as 1.26%.

Consider `O=C(Nc1ccc(NC(=O)c2ccc(Cl)c(S(=O)(=O)N3CCOCC3)c2)cc1)c1ccccc1`, for which the Potency result was “inactive”.

With `CCOc1ccc2ccccc2c1/C=N\NC(=O)c1ccc([N+](=O)[O-])cc1`, the Potency is 6.51 µM (active) and the cell number change is -16.1%.

As for `CC1(C(=O)NCc2ccc(Cl)c(Cl)c2)Oc2cccnc2NC1=O` (stereo unspecified), the Potency entry is “inactive”.

For the compound `CCC(C)[C@H](NC(=O)NCc1ccccc1Cl)C(=O)OC` (stereo partly specified), the Potency entry was “inactive” and the cell number change worked out at -19%.

For the compound `CC(=O)Nc1ccc(S(=O)(=O)Nc2nc3ccccc3s2)cc1`, the Potency is 23.1 µM (active) and the cell number change came to -10.9%.

As to `Cc1ccc(S(=O)(=O)N(C)C)cc1NC(=O)COC(=O)c1ccc(Cl)cc1`, the Potency entry is “inactive”.

Regarding `CCS(=O)(=O)c1ccc2oc(SCC(=O)Nc3ccc(OC)cc3)nc2c1`, the Potency result is “inactive” and the cell number change is 7.84%.

Regarding `Cc1ccc(OCC(=O)Nc2ccc(N3CCN(S(C)(=O)=O)CC3)cc2)cc1`, the Potency entry was “inactive” and the cell number change was 18.1%.

Consider `O=C(O)c1c2c(nc3ccc(Cl)cc13)CCC2`, for which the Potency was 0.0517 µM (active).

As to `Cc1csc(NC(=O)c2ccccc2)n1`, the Potency entry is “inactive” and the cell number change was 23.7%.

As to `O=C(CN1C(=O)S/C(=C\c2ccccc2F)C1=O)NC1CCS(=O)(=O)C1` (stereo unspecified), the Potency entry is “inactive” and the cell number change amounted to -4.18%.

Regarding `COc1ccc(NC(=O)C(CC(C)C)NC(=O)C2CCCCC2)c(OC)c1` (stereo unspecified), the Potency result was “inactive” and the cell number change was -5.85%.

In the case of `CCC1CN(C(=O)N2CCC(C(=O)NCCc3ccc(OC)c(OC)c3)CC2)c2ccccc2O1` (stereo unspecified), the Potency entry is “inactive” and the cell number change amounted to 5.9%.

For the compound `CC(C)(C)OC(=O)N[C@@H](CCCCNC(=O)OCc1ccccc1)c1nnc([C@H](CCCCNC(=O)OCc2ccccc2)NC(=O)OC(C)(C)C)o1`, the Potency result was “inactive” and the cell number change was -3.75%.

As to `CCOc1ccc2nc(NCCNC(=O)CC)c(C#N)cc2c1`, the Potency entry is “inactive” and the cell number change is 0.214%.

With `O=C(NCCc1ccccc1)C(=O)c1c(-c2ccccc2)cc2ccccn12`, the Potency result was “inactive” and the cell number change stood at -0.29%.

As to `COc1ccccc1NC(=O)C1=C(C)Nc2nc(-c3ccccc3)nn2C1c1ccccn1` (stereo unspecified), the Potency entry was “inactive”.

Turning to `S=C(c1cn(Cc2ccccc2)c2ccccc12)N1CCOCC1`, the Potency entry is “inactive” and the cell number change was 4.05%.

On to `Cc1cc(C)c(S(=O)(=O)N2CCN(C(=O)N(C)C)CC2)c(C)c1`, for which the Potency entry was “inactive” and the cell number change came out at -11%.
